# ALOX15B inhib = inhibitors of human 15-lipoxygenase 2 (ALOX15B); O15296; purified 15hLO-2, xylenol orange hydroperoxide absorbance; Potency, µM (doses to about 57.1 µM), inactives show at the top dose activity change, negative = inhibition, usual class: inhibitors; 110,000 tested, 0.56% active; AID 881; further: potency means the concentration at half of the fitted maximal effect; nearly all actives have a fitted effect of over 60% in size
# Target sequence (O15296 whole entry, looked up): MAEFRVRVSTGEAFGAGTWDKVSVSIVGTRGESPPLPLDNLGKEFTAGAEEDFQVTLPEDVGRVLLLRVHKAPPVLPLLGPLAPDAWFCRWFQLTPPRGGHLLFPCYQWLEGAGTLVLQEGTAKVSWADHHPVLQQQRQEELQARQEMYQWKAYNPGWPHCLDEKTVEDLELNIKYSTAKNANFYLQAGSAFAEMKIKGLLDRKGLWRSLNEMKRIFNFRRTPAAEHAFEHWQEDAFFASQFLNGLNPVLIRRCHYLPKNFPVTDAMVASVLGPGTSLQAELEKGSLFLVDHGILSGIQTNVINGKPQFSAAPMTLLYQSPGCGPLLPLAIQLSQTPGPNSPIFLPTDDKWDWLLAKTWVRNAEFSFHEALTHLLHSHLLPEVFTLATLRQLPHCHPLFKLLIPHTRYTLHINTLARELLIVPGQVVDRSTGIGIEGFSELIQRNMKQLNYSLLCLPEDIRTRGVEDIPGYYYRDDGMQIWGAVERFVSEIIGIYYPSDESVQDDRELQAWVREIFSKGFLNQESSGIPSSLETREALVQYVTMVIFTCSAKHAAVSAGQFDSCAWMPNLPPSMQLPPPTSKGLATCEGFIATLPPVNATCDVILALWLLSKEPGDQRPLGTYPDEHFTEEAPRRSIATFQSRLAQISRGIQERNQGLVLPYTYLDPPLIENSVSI
#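 Purified human 15hLO-2 (50 nM) preincubated 15 min with compound, then 45 uM arachidonic acid for 90 min at RT in 25 mM Hepes pH 7.5, 0.01% Triton X-100. Hydroperoxide detected by Fe-xylenol orange; 573/405 nm absorbance ratio.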
# IMPase cell inh = cell-permeable inhibitors of inositol monophosphatase (IMPase); CHO-M1 cells, IP1 accumulation, HTRF TR-FRET ratio; inhibition (IP1 accumulation), % at 46.1 µM; 120,000 tested, under 10 active; AID 901; active means well fitted curve in the direction sought with a large enough effect in the signal ratio, not every such curve was filed as active; inconclusive means small, poorly fitted or top-dose-only effect, or a change in a side signal; inactive means no such curve, though single readings can be large or run the other way; the % refers to the signal ratio;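 further: cells stimulated with carbachol in lithium chloride buffer; plate controls were DMSO basal wells for no effect and reference inhibitor wells for full effect; higher means more IMPase inhibition seen as more IP1 and lower FRET ratio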
#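 CHO-M1, 2000 cells/well, cultured 16–30 h; cpd up to 46 uM; carbachol (50 uM solution, stimulation buffer w/ 50 mM LiCl, pH 7.4), 30 min 37C; IP-One TR-FRET, 10 min RT; Ex 320/Em 665, 620; Hill-fit AC50.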
# PNC assembly inh = inhibitors of perinucleolar compartment assembly; 140,000 tested, 3.1% active; AID 2417; activity change (PNC), negative = inhibition, % at 10 µM; PC3M PTB-GFP, PNC prevalence imaging, 16 h; active compounds read low;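 active means readout at or below -70, meaning at least 70% loss of cells showing the perinucleolar compartment, a nuclear body marking cancer cells; inconclusive means readout between -30 and a set limit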;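 further: plate controls were DMSO wells for no effect and camptothecin positive control wells for full effect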
#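 Compounds are pinned in duplicate onto adhered PC3M cells stably expressing GFP-tagged PTB and incubated 16 h at 37 C. Cells are then fixed, nuclei stained with Hoechst, and PNC-positive cells counted.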
# IMPase Li inh = membrane-permeable IMPase blocker, potentiated with lithium; 210,000 tested, 0.35% active; Potency, µM (titrated, usually from 59.4 µM), for the others: top-dose activity, negative = IMPase inhibition, actives largely listed as inhibitors; AID 1457; CHO-M1 cells, IP1 TR-FRET (IP-One), carbachol + lithium;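 further: IP1 builds up when IMPase is blocked and the TR-FRET signal falls; potency means the concentration at half of the fitted maximal effect; plate controls were basal vehicle for no effect and high inhibitor control for full effect; nearly all actives have a fitted effect of over 50% in size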
#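 Readout is a homogeneous TR-FRET IP1 immunoassay (Ex 320, Em 665 and 620), where raised cytosolic IP1 lowers signal. Cells were CHO-M1 treated 30 min at 37C with test compounds plus a little lithium; AC50 values came from Hill-equation fitting.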
# HPGD inh = blocks human HPGD enzyme activity. purified HPGD, NADH fluorescence kinetic, PGE2 substrate. Potency, µM, for the others: top-dose activity change, negative = inhibition, most hits filed as inhibitors. 150,000 tested, 4.3% active. P15428; active means well fitted inhibition curve with a large enough effect, not every such curve was filed as active; inconclusive means small, poorly fitted or top-dose-only effect, or another doubt; inactive means no such curve, though single readings can be large or run the other way; further: potency means the concentration at half of the fitted maximal effect
#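 NADH formation kinetics: reaction with 30 uM PGE2 and 1 mM NAD+ (final), 20 nM enzyme, Tris-HCl pH 8 with Tween 20, after 15 min compound preincubation at room temperature. Fluorescence change, last versus first of five reads.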
# 12-hLO inh = inhibitors of human 12-lipoxygenase (ALOX12); Potency, µM (titrated, usually from 57.1 µM), for inactives: at the highest dose activity change, negative = inhibition, usual class: inhibitors; 150,000 tested, 0.12% active; AID 1452; purified 12-hLO, xylenol orange hydroperoxide absorbance; P18054; further: potency means the concentration at half of the fitted maximal effect; nearly all actives have a fitted effect of over 55% in size
#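 Purified human 12hLO (150 nM final) was preincubated with compounds for 15 min at room temperature in 25 mM Hepes pH 7.0, 0.01% Triton X-100, then reacted with 40 uM arachidonic acid for 30 min. Hydroperoxide was detected with ferrous iron/xylenol orange.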
# Starred values were filed as active, the others as inactive; ? = inconclusive; · = not tested or not shown; [ ] = another dose, or the depositor's remark. An excerpt weighted towards active compounds, which were near 5.3% of everything screened. Unless noted, the call rests on the fitted dose curve; in most records, active means well fitted curve in the direction sought with a large enough effect; inconclusive means small, poorly fitted or top-dose-only effect, or another doubt; inactive means no such curve, though single readings can be large; an effect the other way counts as inactive or inconclusive. Unless noted, on the % scale 0 is the no-effect control and ±100 the full control effect.
SMILES,ALOX15B inhib,IMPase cell inh,PNC assembly inh,IMPase Li inh,HPGD inh,12-hLO inh
COC(=O)CSc1nnc(C)n1-c1ccc(C)cc1,-8%,-6,-19,20%[38.3 µM],6%,2%
CC(=O)Nc1ccc(NC(=O)c2ccc(NS(=O)(=O)c3cc(C(C)(C)C)cc(C)c3C)cc2)cc1,·,·,-89*,-5%,-22%,-3%
N=C1N=C(N)c2cc3ccccc3cc21,5%,·,·,-9%,?,0%
O=c1c2ccccc2nc(N/N=C/c2c(O)ccc3ccccc23)n1O,-20%,11,-19,0%,22µM*,-8%
CNCC[C@H](Oc1ccccc1C)c1ccccc1,43%,12,·,·,·,11%
CCOc1ccc(-c2nnc(SCc3nnc(-c4ccccc4)o3)n2-c2ccccc2F)cc1,-7%,17,-25,11%[38.3 µM],13µM*,-4%
Cc1ccc(S(=O)(=O)N/N=C\c2cccnc2)cc1,-11%,0,-88*,10%[38.3 µM],-15%,-3%
CN(C)C(=O)N1CCN(C(=O)N2CCOCC2)CC1,·,-1,-100*,9%,-6%,-3%
CCOC(=O)c1c(NC(=O)CSc2nncn2C)sc(C)c1C,2%,1,-81*,-15%[38.3 µM],-14%,2%
CN(Cc1ccco1)c1cc(-c2ccc3c(c2)OCO3)ncn1,-2%,·,·,15%,·,·
CN(C)c1ccc(C(=S)N2CCN(c3ccccc3)CC2)cc1,-3%,6,9,5%[38.3 µM],-9%,-8%
CC[C@H]1[C@@H]2C=C[C@@H]3[C@H]4C/C=C\C(=O)NCCC[C@@H]5NC(=O)C(=C5O)C(=O)CC[C@@H]4C[C@@H]3[C@H]2C[C@H]1C,·,·,·,-5%,·,·
CCCN(CCC)C(=O)SCC,-1%,·,·,-4%,-2%,1%
O=C(NC1CCCCC1)c1ccc(CNc2nc(=S)[nH]c3ccccc23)cc1,·,·,·,-1%,·,·
CC(=O)Nc1ccc(NC(=O)COC(=O)c2c(C)nn(-c3ccccc3)c2C)cc1,·,·,-83*,-1%,-6%,-2%
CCOc1ccc(NC(=O)CSc2nnc3scc(-c4ccc(Cl)cc4)n23)cc1,·,1,·,·,·,·
COc1ccc(OC)c(/C=C/C(=O)NC2=NCCS2)c1,·,·,·,11µM*,·,·
Cc1ccc(OCCN2C(=O)C(=O)c3cccc(C)c32)cc1,·,·,·,10%,·,·
Cc1ccc2nc(/C(C#N)=C\c3ccc(N4CCOCC4)o3)[nH]c2c1,·,2,17,25%,-13%,-29%
CC(C)N(CCC(=O)c1ccc2ccccc2c1)Cc1ccccc1,13µM*,6,·,13%,?,?
COCCN(CCOC)c1nc(C)nc2c1nc(-c1ccccc1)n2CCCN(C)C,1%,·,·,-8%,?,3%
O=[N+]([O-])c1ccc(NC(=S)N/C(=N/CS(=O)(=O)c2ccccc2)c2ccccc2)cc1,-23%,11,?,6%[38.3 µM],28µM*,-16%
CN(C(=O)COc1ccccc1C(=O)NCCc1ccccc1)c1ccccc1,·,·,-100*,4%,0%,-2%
CCN(CC)c1ccc2c(c1)C(=O)N(C)C2=O,9%,-8,-21,8%[38.3 µM],18µM*,-3%
O=C(Nc1ccccc1C(F)(F)F)C1CC(=O)N(c2ccccc2F)C1 (configuration not stated),5%,14,-81*,8%[38.3 µM],-6%,1%
CC(=O)NC1C(=O)N=C(SCC(=O)Nc2c(C)cccc2C)NC1=O (configuration not stated),·,·,·,5%,·,·
CSCCCNC(=S)N(C)CC(=O)Nc1ccc(C)cc1,·,·,·,2%,·,·
